Test results as given in ChEMBL document CHEMBL3433997, “St. Jude Leishmania screening dataset” (2016).

Experiments:
Type in all cases: functional
[1] = target: Solute carrier family 2, facilitated glucose transporter member 1 (Homo sapiens) (UniProt P11166); test: ST_JUDE_LEISH: Cytotoxicity at 2uM final concentration against transgenic Leishmania Mexicana promastigotes LmGLUT1 that are glucose transport deficient and complemented with the human glucose transporter GLUT1. Activity is measured by DNA content using SYBR green in vitro
[2] = target: Hexose transporter 1 (Plasmodium falciparum) (UniProt O97467); test: ST_JUDE_LEISH: Cytotoxicity at 2uM final concentration against transgenic Leishmania Mexicana promastigotes LmPfHT that are glucose transport deficient and complemented with the Plasmodium falciparum hexose transporter. Activity is measured by DNA content using SYBR green in vitro
[3] = target: Glucose transporter (Leishmania mexicana) (UniProt O61059); test: ST_JUDE_LEISH: Cytotoxicity at 2uM final concentration against transgenic Leishmania Mexicana promastigotes LmGT2 that are glucose transport deficient and complemented with the L. Mexicana glucose transporter 2. Activity is measured by DNA content using SYBR green in vitro

Sequence of Solute carrier family 2, facilitated glucose transporter member 1 (Homo sapiens) (P11166 whole entry): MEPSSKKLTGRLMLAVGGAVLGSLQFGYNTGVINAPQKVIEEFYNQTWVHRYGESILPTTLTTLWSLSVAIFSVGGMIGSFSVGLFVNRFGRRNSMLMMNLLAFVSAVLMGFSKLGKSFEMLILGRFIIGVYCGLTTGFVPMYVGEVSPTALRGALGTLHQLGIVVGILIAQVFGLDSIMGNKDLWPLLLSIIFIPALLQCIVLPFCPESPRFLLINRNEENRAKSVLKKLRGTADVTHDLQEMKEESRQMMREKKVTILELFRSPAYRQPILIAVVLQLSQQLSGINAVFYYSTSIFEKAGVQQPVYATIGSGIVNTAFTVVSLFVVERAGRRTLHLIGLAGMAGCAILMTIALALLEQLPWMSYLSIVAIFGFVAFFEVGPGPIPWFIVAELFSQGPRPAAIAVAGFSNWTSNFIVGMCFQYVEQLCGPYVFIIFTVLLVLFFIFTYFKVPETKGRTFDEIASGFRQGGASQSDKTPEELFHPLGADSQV

Row | Structure (SMILES) | inhibition [1] | inhibition [2] | inhibition [3]
1 | OCc1c(Cl)cc(Cl)cc1CNCCCNc1nc2ccccc2[nH]1 | 5.72% | 6.27% | 1.01%
2 | CCNC(=O)Nc1ccc(-c2cccc(-c3nc4cccc(C)c4[nH]3)c2)cc1 | 5.51% | 5.35% | 3.12%
3 | c1ccc(CNCc2cccc(-c3ccc(-c4nc5ccccc5[nH]4)cc3)c2)cc1 | 6.45% | 4.96% | 7.51%
4 | O=C(Nc1ccc2c(c1)CCC2)c1nc(N2CCN(c3ccncc3)CC2)ccc1Cl | 1.84% | 1.86% | 1.75%
5 | COc1ccc2nccc([C@@H](O)CN3CCC(NC(=O)c4cc5c(Cl)cc(Cl)cc5[nH]4)CC3)c2c1 | 5.68% | 7.48% | 0.08%
6 | O=C(NCC1CCN(CC2CCCCC2)C1)c1cc(-c2cccc(Cl)c2)cs1 (stereo not drawn) | 2.86% | 1.57% | 1.14%
7 | CCCOC(=O)C1=C(C)NC2=C(C(=O)CC(c3ccc(OC)c(OC)c3)C2)C1c1cccc(O)c1 (stereo not drawn) | 8.78% | 9.73% | 8.46%
8 | CCOc1ccc(NC(=O)c2ccc(CN3CCCN(Cc4cccc(O)c4)CC3)cc2)cc1 | 3.91% | 3.89% | 4.11%
9 | CC(C)(C)c1cc(CN2CCN(Cc3ccccc3)CC2)cc(C(C)(C)C)c1O | 1.34% | 2.9% | 2.7%
10 | COc1ccc(CNCc2ccccc2)cc1-c1ccc(S(=O)(=O)NCCN2CCCC2)s1 | 1.43% | 2.19% | 4.5%
11 | COc1ccc2[nH]cc(C3CCN(CCCCCNC(=O)c4ccc(-c5ccccc5)cc4)CC3)c2c1 | 4.24% | 3.36% | 2.9%
12 | Cc1[nH]c(C)c(-c2ccc(-c3ccccc3Cl)nc2)c(=O)c1Br | 0.1% | 1.48% | -0.05%
13 | COc1nc2c(CCN3CCC(NCc4ccc5c(c4)NC(=O)CO5)CC3)c(Cl)cnc2cc1F | 3.07% | 0.9% | 1.45%
14 | Cc1ccc(C(=O)Nc2ccc(OC3CCN(CCC(C)C)C3)c(Cl)c2)cc1 (stereo not drawn) | 3.79% | 4.8% | 3.43%
15 | O=C(C=Cc1ccc(Br)cc1)N1CCC(CCN2CCC(c3c[nH]c4ccccc34)CC2)CC1 | 4.46% | 8.48% | 4.25%
16 | CO/C(=C\C=C\c1cc2cc(Cl)c(Cl)cc2[nH]1)C(=O)NCCCN1CCN(c2ccncc2)CC1 | 4.85% | 3.18% | 3.48%
17 | CCOC(=O)c1ccc(NC(=O)Nc2ccc(-c3cccc(-c4nc5cc(F)ccc5[nH]4)c3)cc2)cc1 | 2.36% | 2.86% | 1.54%
18 | CCN1CCC(N(CCCCCCCCc2ccc(C(F)(F)F)cc2)C(=O)Cn2c(CCc3cccc(F)c3F)cc(=O)c3ccccc32)CC1 | 8.91% | 9.52% | 4.76%

Row | Structure (SMILES) | inhibition [1] | inhibition [2] | inhibition [3]
19 | OC(CNc1ccnc(Nc2cccc(OCCCN3CCOCC3)c2)n1)c1ccccc1 (stereo not drawn) | 0.76% | 0.43% | -0.96%
20 | COc1ccc(NC(=O)Nc2ccc(-c3ccncc3)c(C(F)(F)F)c2)cc1N1CCN(C)CC1 | 13.1% | 12.6% | 9.27%
21 | Cc1c(Cn2ncc(N3CCC(N)CC3)c(Cl)c2=O)cccc1NC(=O)Nc1ccc(-c2ccccc2)cc1 | 3.52% | 4.24% | 5.11%
22 | Nc1nc(O)c2cc(CN(C=O)c3ccc(C(=O)N[C@@H](CCC(=O)O)C(=O)O)cc3)ccc2n1 | 6.36% | 4.17% | 2.98%
23 | C=CC(C)C1OC(=O)c2cc(OC)cc(OC)c21 (stereo not drawn) | 92.2% | 89% | 86.8%
24 | O=c1c(Br)c(C(F)(F)F)[nH]c2ccc(Oc3ccccc3)cc12 | 2.41% | 2.75% | 2.63%
25 | O=C(Nc1cccc(-c2cccc(-c3nc4cc(F)ccc4[nH]3)c2)c1)c1ccncc1 | 0.54% | 0.29% | 0.2%
26 | O=C(O)C[C@H](NC(=O)c1cc(-c2ccc3c(c2)OCO3)no1)C(=O)O.O=C(O)C[C@H](NC(=O)c1conc1-c1ccc2c(c1)OCO2)C(=O)O | -1.58% | -1.07% | -2.23%
27 | CC(=O)c1cccc2c(NC(=O)Nc3ccc4nccc(N5CCN(C)CC5)c4c3)cccc12 | 7.67% | 6.04% | 7.35%
28 | Cc1cccc2nc(-c3ccc(-c4cccc(CNCCCN5CCCC5=O)c4)s3)[nH]c12 | 3.74% | 2.33% | 2.91%
29 | Cc1cccc2nc(-c3cccc(-c4ccc(CNCCc5ccncc5)cc4)c3)[nH]c12 | 0.46% | -0.37% | -0.84%
30 | COc1cccc(CCc2c(CCNCCCCCCNCCc3ccccc3)ccc(OC)c2OC)c1 | 93% | 102% | 106%
31 | CCOC(=O)N[C@@H]1CN[C@@H](C#Cc2cc3c(Nc4ccc(OCc5cccc(F)c5)c(Cl)c4)ncnc3s2)C1 | -1.82% | 0.54% | 0.09%
32 | COc1cccc(CNC(=O)c2cccc(-c3ccc(CN4CCC(N5CCCC5)CC4)cc3)n2)c1 | 7.47% | 5.46% | 8.7%
33 | COc1cc(NC(=O)CCCCCCCCN2CCN(C)CC2)c2ncccc2c1 | 1.29% | -0.26% | 0.86%
34 | COc1cccc(C(=O)NCc2cccs2)c1Oc1ccccc1 | 13.2% | 12.2% | 11%
35 | Cc1nc(-c2ccccc2)nc(N2CCN(C(=O)c3ccco3)CC2)c1Cc1ccccc1F | 7.73% | 9.03% | 7.76%
36 | O=c1cc(NCCC(CNCCc2ccccc2)NCc2cc(Br)cc(Br)c2)[nH]c2ccccc12 (stereo not drawn) | -5.14% | -3.71% | 2.71%
